Results reported in PubChem BioAssay (NCI).
This is part of a sample that, as a whole, favours compounds with a hit. Of some 83,000 tested, about 20% had one in any assay.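 Compound tested at a single concentration for 48 hours in 96-well plates; a percent growth value below 10 was scored as active.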 Calls of active or inactive are those of the source.

What was measured:
Experiment in all cases: NCI-60 one-dose screen, 48 h (100 = growth as untreated, 0 = no growth, -100 = all killed)
HCT-15 colon = conditions: 10 µM unless noted
HT29 colon = conditions: 10 µM unless noted
SNB-75 CNS = conditions: 10 µM unless noted
SNB-19 CNS = conditions: 10 µM unless noted
U251 CNS = conditions: 10 µM unless noted
PC-3 prostate = conditions: 10 µM unless noted
SK-MEL-5 melanoma = conditions: 10 µM unless noted
UACC-62 melanoma = conditions: 10 µM unless noted
LOX IMVI melanoma = conditions: 10 µM unless noted
SK-MEL-28 melanoma = conditions: 10 µM unless noted
SK-MEL-2 melanoma = conditions: 10 µM unless noted
EKVX NSCLC = conditions: 10 µM
SN12C renal = conditions: 10 µM unless noted
UO-31 renal = conditions: 10 µM unless noted
TK-10 renal = conditions: 10 µM unless noted
ACHN renal = conditions: 10 µM unless noted
CAKI-1 renal = conditions: 10 µM unless noted
A498 renal = conditions: 10 µM unless noted
CCRF-CEM leukemia = conditions: 10 µM
MOLT-4 leukemia = conditions: 10 µM unless noted

Measured: growth

O=C(N/N=C\c1ccc(Cl)cc1)C(=O)N/N=C\c1ccc(Cl)cc1
inactive: HCT-15 colon 101% | HT29 colon 103% | SNB-75 CNS 88.3% | SNB-19 CNS 96% | U251 CNS 101% | PC-3 prostate 94.5% | SK-MEL-5 melanoma 109% | UACC-62 melanoma 97.4% | LOX IMVI melanoma 106% | SK-MEL-28 melanoma 111% | SK-MEL-2 melanoma 98.4% | EKVX NSCLC 102% | SN12C renal 90.8% | UO-31 renal 78.3% | TK-10 renal 105% | ACHN renal 96.8% | CAKI-1 renal 94.6% | A498 renal 101% | CCRF-CEM leukemia 90.7% | MOLT-4 leukemia 98.1%

c1ccc(Nc2ccccn2)cc1
inactive: HCT-15 colon 96.2% | HT29 colon 99.4% | SNB-75 CNS 118% | SNB-19 CNS 98.9% | U251 CNS 103% | PC-3 prostate 102% | SK-MEL-5 melanoma 106% | UACC-62 melanoma 93.7% | LOX IMVI melanoma 102% | SK-MEL-28 melanoma 112% | SK-MEL-2 melanoma 102% | EKVX NSCLC 108% | SN12C renal 94.6% | UO-31 renal 88% | TK-10 renal 95.5% | ACHN renal 106% | CAKI-1 renal 101% | A498 renal 122% | CCRF-CEM leukemia 85% | MOLT-4 leukemia 84%

CCOC(=O)NNc1[nH]c(-c2ccc(OC)cc2)cc1C#N
active: CCRF-CEM leukemia 7.58% | MOLT-4 leukemia 8.55%
inactive: HCT-15 colon 107% | HT29 colon 132% | SNB-75 CNS 124% | SNB-19 CNS 98.6% | U251 CNS 98.2% | PC-3 prostate 99% | SK-MEL-5 melanoma 88.9% | UACC-62 melanoma 76.1% | LOX IMVI melanoma 91.6% | SK-MEL-28 melanoma 182% | SK-MEL-2 melanoma 105% | EKVX NSCLC 102% | SN12C renal 94.7% | UO-31 renal 87.8% | TK-10 renal 92.7% | ACHN renal 81.2% | CAKI-1 renal 121% | A498 renal 99.8%

C=C(NC(=O)[C@H](C(C)C)N(C)c1cccc2[nH]ccc12)C(=O)OC
inactive: HCT-15 colon 95.7% | HT29 colon 99.1% | SNB-75 CNS 105% | SNB-19 CNS 103% | U251 CNS 99.6% | PC-3 prostate 101% | SK-MEL-5 melanoma 99.4% | UACC-62 melanoma 90.5% | LOX IMVI melanoma 94.3% | SK-MEL-28 melanoma 104% | SK-MEL-2 melanoma 104% | EKVX NSCLC 93.8% | SN12C renal 101% | UO-31 renal 80.1% | TK-10 renal 94.2% | ACHN renal 101% | CAKI-1 renal 92.6% | A498 renal 94.4% | CCRF-CEM leukemia 87.1% | MOLT-4 leukemia 107%

COc1ccc(OC)c(Cn2cc3c(c2)-c2oncc2CC3)c1
inactive: HCT-15 colon 31.1% | HT29 colon 22.3% | SNB-19 CNS 50.6% | U251 CNS 37.8% | PC-3 prostate 45.5% | SK-MEL-5 melanoma 20% | UACC-62 melanoma 53% | LOX IMVI melanoma 35.4% | SK-MEL-28 melanoma 50.1% | SK-MEL-2 melanoma 45% | EKVX NSCLC 42% | SN12C renal 45.9% | UO-31 renal 41.9% | TK-10 renal 68.9% | ACHN renal 55.8% | CAKI-1 renal 12.5% | A498 renal 24.2% | CCRF-CEM leukemia 16% | MOLT-4 leukemia 28.7%
active: SNB-75 CNS -1.67%

c1ccc(Nc2ncc3c(n2)-c2cccn2CC3)cc1
inactive: HCT-15 colon 32.9% | HT29 colon 114% | SNB-75 CNS 83.3% | SNB-19 CNS 103% | U251 CNS 93.7% | PC-3 prostate 81.3% | SK-MEL-5 melanoma 67% | UACC-62 melanoma 80.1% | LOX IMVI melanoma 92.4% | SK-MEL-28 melanoma 107% | SK-MEL-2 melanoma 101% | EKVX NSCLC 66.2% | SN12C renal 85.7% | UO-31 renal 49.1% | TK-10 renal 90.8% | ACHN renal 74.4% | CAKI-1 renal 72.4% | A498 renal 75.5% | CCRF-CEM leukemia 102% | MOLT-4 leukemia 99.4%

CCCOC(=O)c1c(C)n(C)c2scc[n+]12
active: CCRF-CEM leukemia -67.1% | MOLT-4 leukemia -44.4%
inactive: HCT-15 colon 85.2% | HT29 colon 79% | SNB-75 CNS 80.1% | SNB-19 CNS 88% | U251 CNS 55.9% | PC-3 prostate 75.6% | SK-MEL-5 melanoma 102% | UACC-62 melanoma 84% | LOX IMVI melanoma 82% | SK-MEL-28 melanoma 91.5% | SK-MEL-2 melanoma 76.4% | EKVX NSCLC 43% | SN12C renal 92.4% | UO-31 renal 81.3% | TK-10 renal 104% | ACHN renal 85.8% | CAKI-1 renal 58.7% | A498 renal 48.8%

Cc1ccc(C(=O)Nc2ccc(CN3CCN(C)CC3)c(C(F)(F)F)c2)cc1C#Cc1cncc2ncccc12
active: HCT-15 colon -92.9% | HT29 colon -89.3% | SNB-75 CNS -83.9% | SNB-19 CNS -99.3% | U251 CNS -93.8% | PC-3 prostate -69.3% | SK-MEL-5 melanoma -99.3% | UACC-62 melanoma -84.8% | LOX IMVI melanoma -79% | SK-MEL-28 melanoma -90.4% | SK-MEL-2 melanoma -78.7% | EKVX NSCLC -71.8% | SN12C renal -98.2% | UO-31 renal -96.3% | TK-10 renal -98.8% | ACHN renal -98.9% | CAKI-1 renal 1.96% | A498 renal -95.5% | CCRF-CEM leukemia -56.2% | MOLT-4 leukemia -58.9%
